# Assay outcomes (PubChem BioAssay)
# In the library only some 5% were active in any assay of this set; here they are far more common.
# AI-2 QS modul = Vibrio harveyi AI-2 quorum sensing modulation. Vibrio harveyi JMH597 AI-2 luminescence/OD600 ratio, 9 h; stronger effect = lower value; strain lacks LuxN and CqsS sensors; 0 = neutral-control median. activity change, % at 7.5 µM. AID 2094. hit rate 0.4% among 300,000; in the data active = activity change below about -75%, passing the limit was not always enough;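 also: luminescence divided by OD600 gain over 9 h not by final OD600 alone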
# CHT inh = human CHT choline transport inhibition; Q9GZV3; CHT-expressing cells, membrane potential dye, choline response; stronger effect = lower value; B-score at 10 µM; hit rate 0.86% among 310,000;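 active = B-score over 3 SD under the library average, and starting fluorescence ratio not unusually high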;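 also: choline stimulus applied at its EC90 after an EC20 pre-addition; B-score computed on integrated fluorescence ratio after choline addition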
# ALR inh = inhibitors of human sulfhydryl oxidase ALR | P55789 | purified ALR, DTT oxidation, H2O2 HRP-luminol luminescence | inhibition, % (test concentration not listed) | hit rate 3.8% among 290,000 | AID 485317;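 active = mean replicate inhibition above about 79%, with every replicate also reaching it, limit read from the data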
# Target sequence (P55789 whole entry, looked up): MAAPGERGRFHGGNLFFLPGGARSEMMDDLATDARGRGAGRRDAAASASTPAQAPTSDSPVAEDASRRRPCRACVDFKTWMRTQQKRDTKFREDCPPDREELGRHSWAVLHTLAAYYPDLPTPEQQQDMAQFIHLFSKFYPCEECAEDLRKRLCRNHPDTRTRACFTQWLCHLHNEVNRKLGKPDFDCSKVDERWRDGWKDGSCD
# CHT allo act = human CHT allosteric activation. Q9GZV3. CHT-expressing cells, membrane potential dye, choline EC20; stronger effect = higher value; LV-AA mutant CHT in HEK293 cells. B-score at 10 µM. hit rate 0.49% among 310,000;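 active = initial fluorescence not abnormally high and integrated response B-score, plate-corrected, over 3 SD above library mean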
# PREPL inhibitor = human PREPL enzyme inhibition | AID 2751 | inhibition, % at 5.96 µM | recombinant PREPL, fluorescence polarization activity-based probe | hit rate 0.68% among 320,000; in the data active = inhibition above about 43%;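 also: 0% = enzyme with DMSO and 100% = wells lacking enzyme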
# CHT act confirm = human CHT activation, confirmatory screen | shares compounds with CHT allo act | CHT-expressing cells, membrane potential dye fluorescence (FDSS); % of choline EC20–EC90 response window; HEK293 expressing CHT LV-AA mutant; choline added at its EC20 | activation, % at 10 µM | hit rate 91% among 2,500 | AID 504833;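 active = primary screen active, with duplicate mean activation above negative control mean plus 3 SD, cut at about 11% in these data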
# HEK293 MP dye = counter-screen for CHT activators: effect in parental HEK293 cells. membrane potential dye fluorescence (FDSS); measured after EC20 choline addition. ratio readout change at 10 µM, hits read low. shares compounds with CHT allo act. hit rate 62% among 2,500;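 active = duplicate-averaged ratio beyond 3 SD from buffer wells, up or down, though filed actives are nearly all decreases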
# An asterisk follows results filed as active; i = inactive; u = inconclusive; x = not tested or not shown.
SMILES,AI-2 QS modul,CHT inh,ALR inh,CHT allo act,PREPL inhibitor,CHT act confirm,HEK293 MP dye
CCN1CCN(CCCNC(=O)C2CCN(c3nnc(-n4c(C)ccc4C)s3)CC2)CC1,15,i,5,i,-1,x,x
O=[N+]([O-])c1ccc(N2CCN(c3ccccc3F)CC2)c(S(=O)(=O)N2CCOCC2)c1,11,i,-11,6.2*,41,34*,i
CCOC(=O)c1ccc2ncc(C(=O)OCC)c(NCCN(C)C)c2c1,18,i,-10,i,-3,36*,-36*
C[n+]1ccc(/C=C/c2ccccc2O)c2ccccc21,13,i,44,i,20,30*,-39*
CCCOc1c(OC)cccc1C1CC(=O)Nc2cc3c(cc21)OCCO3 (stereo unspecified),19,i,-9,i,9,10,i
CN1CCN(CC(=O)Nc2cc(N(C)C)nc3ccccc23)CC1,8,i,-16,i,-27,38*,-40*
CCOC(=O)c1nnn2c1nc(N1CCN(C)CC1)c1ccccc12,1,i,-5,8.6*,3,58*,-67*
O=C1CCC(O)CCN1CCSc1ccccc1 (stereo unspecified),19,i,0,i,-10,x,x
C[N+](C)(C)CCCCCCCCCC[N+](C)(C)C,30,i,x,7.8*,-7,43*,-52*
CC(C)CN(C)Cc1c(C(=O)N2CCc3ccccc3C2)nc2ccc(Cl)cn12,21,i,-103,i,22,x,x
CSCC[C@H](NC(=O)N1CCn2c1nc1ccccc12)C(=O)NC1CC1,-4,i,u,i,-3,x,x
O/N=C/c1cccc[n+]1CCCCCC[n+]1ccccc1/C=N/O,17,i,-14,6.4*,x,44*,-60*
c1coc(CNc2nc(N3CCCCC3)nc3ccccc23)c1,37,i,-16,i,20,13*,i
CCOc1ccc(-n2c(-c3ccc(OC)cc3)c[n+]3c2CCCCC3)cc1,11,i,-1,6.4*,14,41*,i
COc1cc(OC)c2nc(C)c3c(c2c1)N(c1ccc(O)cc1)CC3,6,i,26,6.4*,28,34*,-42*
CC(=O)Nc1ccc(OCC(=O)NCc2ccc3c(c2)OCO3)cc1,15,i,-1,i,-11,x,x
CC(C)CCn1c(NCCN(C)C)nc2c1c(=O)[nH]c(=O)n2C,21,i,31,i,8,26*,-41*
Nc1ccc(Br)c[n+]1Cc1cccc2cccnc12,4,i,x,i,1,34*,-46*
CC1CN(C(=O)C(C)N2CCN(c3ccccc3Cl)CC2)CC(C)O1 (stereo unspecified),1,i,-2,i,3,x,x
CCOC(=O)c1ccc(NC(=O)C2CC(O)CN2S(=O)(=O)c2ccc(C)cc2)cc1 (stereo unspecified),x,x,1,x,18,x,x
Cc1cccc(C)c1OCC(O)CNC(C)c1ccccc1 (stereo unspecified),-7,i,-2,i,-34,x,x
COC(=O)c1ccc2nc(C)cc(Nc3ccccc3C)c2c1,22,i,x,6.6*,4,44*,-44*
CC(C)CNC(=S)NC1CC2CCCC(C1)N2Cc1cccs1 (stereo unspecified),5,i,0,i,4,x,x
C=CCOc1ccc(/C=C2\C(=N)N3N=C(S(=O)(=O)CC)SC3=NC2=O)cc1OC,43,i,17,i,1,x,x
CN1CC=C2C(C#N)=C(N)C(C#N)(C#N)[C@H](c3ccoc3)[C@H]2C1,22,i,-23,i,34,x,x
SMILES,AI-2 QS modul,CHT inh,ALR inh,CHT allo act,PREPL inhibitor,CHT act confirm,HEK293 MP dye
COc1ccc(Cc2c(N)nc(N)nc2N)cc1,2,i,-4,i,13,x,x
CN1C(=O)N(C)c2cccc3cccc1c23,16,i,-19,i,-4,x,x
O=C(c1ccco1)N1CCN(c2ccnc3cc(Cl)ccc23)CC1,3,i,-11,i,2,20*,-68*
CN(C)CCCNC(=S)Nc1ccc(Br)cc1,27,i,4,i,4,x,x
CCSC1=NCCN1S(=O)(=O)c1ccc2ccccc2c1,8,i,-8,i,-1,x,x
COc1ccc(C)cc1Nc1n[n+](-c2ccccc2)c(-c2ccc(SC)cc2)s1,19,i,x,7.8*,20,46*,i
CCCCC1CCC(C(=O)NC2CCS(=O)(=O)C2)CC1 (stereo unspecified),-8,i,-2,i,-3,10*,i
CCN1C(=O)N[C@H](c2ccccc2)C(C(C)=O)=C1C,16,i,0,i,8,x,x
Cc1cc2[nH]c(=O)c(=O)[nH]c2cc1S(=O)(=O)N1CCC(C)CC1,12,i,-6,i,-1,x,x
CCN(CC)CCCNc1ncnc2ccccc12,8,i,-1,7.8*,-8,61*,-66*
CCN1CCN(c2cc3c(cc2F)c(=O)c(S(=O)(=O)c2ccccc2)cn3C)CC1,0,i,-4,8.4*,7,77*,-99*
CN(CCNC(=O)c1cn(C)c2ccc(S(=O)(=O)N(C)C)cc2c1=O)CCc1ccccc1,-7,i,2,i,0,23*,-26*
CC(=O)Nc1ccc(NC(=O)CCCSc2nc3ccccc3s2)cc1,12,i,-8,i,25,x,x
CCc1ccc(OCCOCC(O)CNC(C)CC)cc1 (stereo unspecified),16,i,-2,i,19,x,x
CCC1CCCCN1CCNS(=O)(=O)c1ccc2c(c1)oc(=O)n2C (stereo unspecified),-2,i,-22,i,-13,35*,-25*
COc1ccc2[nH]cc(/C=C/c3cc[n+](C)cc3)c2c1,13,i,23,i,23,x,x
CC(=O)c1ccc(S(=O)(=O)Nc2ccc(C(=O)NCCCn3ccnc3)cc2)cc1,x,x,-3,x,13,x,x
Cc1cc(C)nc(/N=C(\N)Nc2ccc(S(=O)(=O)Nc3nc(C)cc(C)n3)cc2)n1,36,i,-6,8.7*,-3,59*,-58*
NNc1nc2ccccc2nc1C(F)(F)F,9,i,-3,i,6,x,x
Cc1nc(Cl)cc(N/N=C/c2ccc(O)cc2O)n1,x,i,57,i,-1,x,x
O=C(N/N=C/c1ccc2cccnc2c1)c1ccco1,13,i,-2,i,3,37*,i
